The results in this text go back to PubChem BioAssay.

Where “and” joins values, the source holds several entries; their conditions need not be identical. Equal values may be shown once. Calls of active or inactive are those of the source. The rule behind the calls is not given here.

In assay [1] the test system is Botulinum neurotoxin type F light chain protease (Clostridium botulinum). Description: Botulinum neurotoxin type F light chain protease inhibition, multiplex microsphere flow cytometry, validation set (AID 588459). The settings on record: multiplex microsphere protease substrate cleavage assay, at 10 µM, active compounds read high. A general note: Flow cytometry measures light scatter and fluorescence of single cells or particles in a stream.

For assay [2], the target named is Botulinum neurotoxin type A (Clostridium botulinum) (UniProt P0DPI0). The assay can be described thus: BoNT/A light chain protease inhibitors, biochemical, multiplex microsphere flow cytometry, validation set (AID 588460). The settings on record: at 10 µM, active compounds read high.
For assay [3], the target named is Lethal factor (Bacillus anthracis) (UniProt P15917). Description: Lethal factor protease inhibitors, Bacillus anthracis, multiplex microsphere cleavage assay, validation set (AID 588461). The settings on record: flow cytometry, at 10 µM, active compounds read high.
Sequence of Lethal factor (Bacillus anthracis) (P15917 whole entry, looked up): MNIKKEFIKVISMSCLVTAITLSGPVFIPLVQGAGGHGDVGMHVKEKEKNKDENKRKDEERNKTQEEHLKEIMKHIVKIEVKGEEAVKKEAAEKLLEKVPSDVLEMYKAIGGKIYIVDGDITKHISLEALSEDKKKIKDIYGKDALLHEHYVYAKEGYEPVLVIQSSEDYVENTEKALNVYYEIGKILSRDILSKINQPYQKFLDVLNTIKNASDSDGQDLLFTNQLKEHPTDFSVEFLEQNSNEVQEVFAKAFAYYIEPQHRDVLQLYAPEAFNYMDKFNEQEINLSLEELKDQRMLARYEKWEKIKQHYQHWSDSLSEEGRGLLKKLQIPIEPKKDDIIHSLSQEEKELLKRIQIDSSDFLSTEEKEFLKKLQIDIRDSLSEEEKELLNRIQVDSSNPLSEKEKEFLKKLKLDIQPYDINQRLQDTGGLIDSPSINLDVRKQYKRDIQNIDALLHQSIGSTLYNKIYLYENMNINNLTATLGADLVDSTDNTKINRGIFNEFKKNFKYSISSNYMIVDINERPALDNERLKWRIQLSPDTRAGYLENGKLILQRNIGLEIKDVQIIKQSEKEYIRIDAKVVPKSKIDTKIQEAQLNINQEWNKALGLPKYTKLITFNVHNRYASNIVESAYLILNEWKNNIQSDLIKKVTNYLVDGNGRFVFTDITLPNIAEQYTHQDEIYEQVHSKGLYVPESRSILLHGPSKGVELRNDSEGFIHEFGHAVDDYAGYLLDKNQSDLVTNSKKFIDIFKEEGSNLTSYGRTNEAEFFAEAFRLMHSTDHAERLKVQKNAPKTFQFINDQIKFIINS

Sequence of Botulinum neurotoxin type A (Clostridium botulinum) (P0DPI0 whole entry, looked up): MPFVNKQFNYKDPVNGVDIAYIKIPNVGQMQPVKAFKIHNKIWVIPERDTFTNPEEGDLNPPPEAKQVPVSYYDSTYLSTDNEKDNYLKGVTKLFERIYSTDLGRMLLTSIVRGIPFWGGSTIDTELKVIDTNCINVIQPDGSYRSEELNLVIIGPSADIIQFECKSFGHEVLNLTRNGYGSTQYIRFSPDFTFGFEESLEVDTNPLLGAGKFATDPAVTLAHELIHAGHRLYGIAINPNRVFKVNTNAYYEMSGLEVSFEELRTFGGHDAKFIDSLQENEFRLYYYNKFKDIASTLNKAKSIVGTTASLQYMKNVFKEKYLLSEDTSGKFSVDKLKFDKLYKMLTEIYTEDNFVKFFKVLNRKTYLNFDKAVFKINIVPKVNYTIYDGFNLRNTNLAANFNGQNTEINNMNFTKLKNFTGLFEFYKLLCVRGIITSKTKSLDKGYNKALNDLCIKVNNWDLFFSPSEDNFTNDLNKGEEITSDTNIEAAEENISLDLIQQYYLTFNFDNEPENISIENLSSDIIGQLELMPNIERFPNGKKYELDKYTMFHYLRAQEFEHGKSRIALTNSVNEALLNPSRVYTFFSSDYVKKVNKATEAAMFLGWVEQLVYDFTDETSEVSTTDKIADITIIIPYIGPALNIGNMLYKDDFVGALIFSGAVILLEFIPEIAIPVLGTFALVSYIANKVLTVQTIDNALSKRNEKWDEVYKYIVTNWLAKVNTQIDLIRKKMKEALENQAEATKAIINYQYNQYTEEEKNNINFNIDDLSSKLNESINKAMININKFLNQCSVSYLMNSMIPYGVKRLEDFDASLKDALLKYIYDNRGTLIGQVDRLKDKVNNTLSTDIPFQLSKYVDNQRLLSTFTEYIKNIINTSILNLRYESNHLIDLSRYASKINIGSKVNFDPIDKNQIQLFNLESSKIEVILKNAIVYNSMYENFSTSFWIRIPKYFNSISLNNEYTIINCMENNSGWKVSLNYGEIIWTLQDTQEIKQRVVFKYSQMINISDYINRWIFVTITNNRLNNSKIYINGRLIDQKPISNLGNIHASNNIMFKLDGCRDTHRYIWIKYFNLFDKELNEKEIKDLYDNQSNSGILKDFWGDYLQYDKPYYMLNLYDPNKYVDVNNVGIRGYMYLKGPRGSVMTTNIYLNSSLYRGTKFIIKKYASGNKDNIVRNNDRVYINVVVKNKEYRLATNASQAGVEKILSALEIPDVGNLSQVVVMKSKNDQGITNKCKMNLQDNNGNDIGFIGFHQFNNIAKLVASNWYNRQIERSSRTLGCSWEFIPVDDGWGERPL

The term inhibition denotes the drop in the measured response relative to a control, in per cent. Take `c1ccc(Cn2nnc3cnccc32)cc1`: the inhibition in assay [1] is 3.6% (inactive); in assay [2], -0.8% (inactive); in assay [3] it was 1.4% (inactive).

On to `CC(C)C(=O)Nc1cccnc1`, for which the inhibition is -1.8% (inactive) in assay [1], 0.9% (inactive) in assay [2] and -5.8% (inactive) in assay [3].

Turning to `CCOC(=O)c1c(C)oc2c1C(=O)c1ccccc1C2=O`, the inhibition in assay [1] is 3.1% (inactive); in assay [2] it was 1.4% (inactive); in assay [3], -9.3% (inactive).

Consider `CCC1(c2ccccc2)C(=O)NCNC1=O`, for which the values for the inhibition in assay [1] and in assay [2] were 0% (inactive) and -0.9% (inactive), respectively.

On to `COc1ccc(C=NCC2COc3ccccc3O2)cc1OC` (centres undefined), for which the figures for the inhibition in assay [1], in assay [2] and in assay [3] were -0.8% (inactive), -3.3% (inactive) and -3.2% (inactive), respectively.

For the compound `CN1[C@@H]2CC(OC(=O)[C@H](CO)c3ccccc3)C[C@H]1[C@@H]1O[C@@H]12` (some centres undefined), the inhibition in assay [1] was -2.9% (inactive); in assay [2], -2.7% (inactive) and -1% (inactive).

Take `c1ccc(CC2=NCCN2)cc1`: the inhibition in assay [1] was 1.9% (inactive); in assay [2] it was -1.4% (inactive); in assay [3], -4.7% (inactive).

`Cc1ccccc1NC(=O)NCCc1c[nH]c2ccccc12`: the results for the inhibition in assay [1], in assay [2] and in assay [3] were -1.9% (inactive), -0.2% (inactive) and -3.6% (inactive), respectively.

Consider `COc1cc2c(cc1OC)CN(C(=O)c1ccc(S(=O)(=O)N(C)c3ccccc3)cc1)CC2`, for which the inhibition is 0.9% (inactive) in assay [1], 0.6% (inactive) in assay [2] and 3.4% (inactive) in assay [3].

As for `COC(=O)c1ccc2c(c1)C(=O)/C(=C/c1ccc(O)cc1)O2`, the inhibition in assay [1] was -0.8% (inactive); in assay [2], 0.7% (inactive); in assay [3], -8.5% (inactive).

Consider `NS(=O)(=O)c1cc2c(cc1Cl)NC(C(Cl)Cl)NS2(=O)=O` (centres undefined), for which the inhibition in assay [1] was -0.3% (inactive); in assay [2] it was 0.1% (inactive); in assay [3] it was -3% (inactive).

Turning to `O=C(Nc1ncc2c(n1)CC(c1ccco1)CC2=O)c1ccco1` (centres undefined), the inhibition is -2.6% (inactive) in assay [1], -3.2% (inactive) in assay [2] and -10.4% (inactive) in assay [3].
